High-throughput results (PubChem)
Shown are actives, neighbours in structure and some others; about 19% of the full set was active somewhere.
HT1080-NT tox = kills 2HG-producing HT-1080-NT fibrosarcoma cells | HT-1080-NT fibrosarcoma viability, CellTiter-Glo ATP luminescence, 48 h | Potency, µM (titrated, usually from 46.1 µM), inactives show at the highest dose activity, negative = less viability, actives largely listed as cytotoxic | 360,000 tested, 1.6% active | AID 686970;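 also: NT is the 2HG producing partner of a matched IDH1 knockdown line; potency is read from the fitted curve at half-maximal effect; 0% = DMSO-treated cells and -100% = media-only wells without cells; nearly all actives have a fitted effect of over 55% in size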
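750 cells/well, RPMI + 5% FBS; 2 h settle, compound pin-transfer, 48 h at 37 degrees C. CellTiter-Glo 10 min RT, luminescence. Normalized to DMSO and media-only wells.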
HT1080 IDH1KD tx = kills HT-1080 cells with IDH1 knockdown | HT-1080 IDH1 knockdown viability, ATP luminescence, 48 h | Potency, µM (series often up to 46.1 µM), inactives show top-dose activity, negative = toxicity, hits mostly cytotoxic | 360,000 tested, 2% active | AID 686971;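 also: potency is read from the fitted curve at half-maximal effect; 0% = DMSO wells and -100% = cell-free medium wells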
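Assay cells: HT-1080 with IDH1 knockdown, 750 per well, RPMI/5% FBS. Exposure: 48 h at 37 °C following 2 h pre-incubation. Read: CellTiter-Glo luminescence; fitted concentration-response, curve class assigned.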
DT40 TDP1 no CPT = qHTS for Inhibitors of human tyrosyl-DNA phosphodiesterase 1 (TDP1): qHTS in cells in absence of CPT; DT40 Tdp1-/- hTDP1 cells, no CPT, ATP luminescence, 48 h; Potency, µM (titrated, usually from 46.2 µM), without a hit: at the highest dose activity change, negative = growth inhibition, actives largely listed as inhibitors; 420,000 tested, 15% active; AID 686978, 2013; also: potency is read from the fitted curve at half-maximal effect; nearly all actives have a fitted effect of over 55% in size
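Luminescent ATP content (CellTiter-Glo) served as the growth readout. Knockout chicken DT40 cells expressing human TDP1 were exposed to compounds without camptothecin for a minimum 48 hr at 37 °C.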
DT40 TDP1 CPT = growth inhibition of DT40 Tdp1-/-;hTDP1 cells with camptothecin (screen for TDP1 inhibitors); Potency, µM (titrated, usually from 46.2 µM), inactives show top-dose activity change, negative = growth inhibition, hits mostly inhibitors; chicken DT40 Tdp1-/-;hTDP1 cells + 20 nM CPT, ATP luminescence, 48 h; 420,000 tested, 12% active; AID 686979; also: potency is read from the fitted curve at half-maximal effect; nearly all actives have a fitted effect of over 55% in size
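Cell growth measured by CellTiter-Glo luminescence after a minimum 48 h, 37 C compound exposure with 20 nM CPT in Tdp1-knockout DT40 cells stably expressing hTDP1, seeded 400/well; qHTS titration format.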
IL1B secr inh = blocks inflammasome-driven IL-1 beta release; 360,000 tested, 4.7% active; AID 743279; THP-1 LPS/ATP IL-1B secretion, AlphaLISA, 16 h; hits give low values; activity change, % at 57.5 µM; in the data active = activity change below about -50%; inconclusive = mostly about -30% to -49%
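Secreted IL-1B measured by AlphaLISA bead assay after 16 h compound exposure of THP-1 cells; compounds (final up to 57.5 uM) added 1 h before LPS (250 ng/mL) and ATP (1.25 mM) stimulation; lower signal means less secretion.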
ELG1 DNA repair = ELG1-dependent DNA repair inhibition; HEK293T ELG1-luciferase reporter, luminescence, 16 h; DNA damage induced by 5-fluorouridine; Potency, µM (series often up to 46.1 µM), for inactives: top-dose activity change, negative = inhibition, usual class: inhibitors; 330,000 tested, 2.3% active; also: potency is read from the fitted curve at half-maximal effect; nearly all actives have a fitted effect of over 55% in size
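Reporter activity after DNA damage by 5-fluorouridine is monitored. Compound-treated cells incubate 16 hr at 37 °C, then ONE-Glo is added for 30 min before luminescence reading.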
Active calls of the source: *; ? = inconclusive; . = no result shown. Unless noted, calls follow the shape of the dose curve; as a rule, active = well fitted curve in the direction sought with a large enough effect; inconclusive = small, poorly fitted or top-dose-only effect, or another doubt; inactive = no such curve, though single readings can be large; an effect the other way counts as inactive or inconclusive. Unless noted, % is scaled to controls: 0 for no effect and ±100 for the full control effect.

SMILES	HT1080-NT tox	HT1080 IDH1KD tx	DT40 TDP1 no CPT	DT40 TDP1 CPT	IL1B secr inh	ELG1 DNA repair
CCc1ccc2c(c1)C(O)(CC(=O)c1cccs1)C(=O)N2 (configuration not stated)	-3.6%	-0.7%	?	?	57.8	0.2%
CCN(CC(=O)Nc1ccc(C(=O)Nc2ccc(OC)cc2)cc1)Cc1nc2ccccc2c(=O)[nH]1	0.0%	-0.2%	23.1µM*	?	-9.4	6.51µM*
O=C(NCCOc1nc(N2CCOCC2)nc(N2CCOCC2)n1)Nc1ccccc1	-5.9%	-24.7%	?	-25.9%	-28.8	?
O=C1C(=Cc2ccccc2O)SC(=S)N1CCCN1CCOCC1	2.3%	3.0%	9.2µM*	?	16.7	.
Cc1ccc(S(=O)(=O)NCCC(=O)Nc2ccc(Cl)c(Cl)c2)cc1	-22.2%	?	16.4µM*	?	-10.4	-29.1%
CCN(CC)S(=O)(=O)c1ccc2c(c1)N(CC(=O)N1CCN(c3cccc(Cl)c3)CC1)C(=O)CO2	.	.	?	16.4µM*	.	.
CCCCN1C(=N)N([C@@H](C)CN2CCC[C@H]2CN2C(N)=NC[C@@H]2Cc2ccccc2)C[C@H]1Cc1ccccc1	10.7%	3.2%	?	?	?	4.7%
CCOc1cc(C(=O)N2CC(=O)Nc3ccc(C)cc3C2c2ccccc2)cc(OCC)c1OCC (configuration not stated)	.	.	20.6µM*	18.4µM*	.	.
O=C(NNC(=O)C1CC(c2cccs2)=NO1)Nc1ccccc1 (configuration not stated)	-3.3%	4.1%	12.0%	3.4%	-5.7	-1.5%
O=C(Nc1nnc([C@@H]2C[C@H](O)[C@@H](CO)O2)s1)c1cccc(C(F)(F)F)c1	16.3%	21.4%	9.2%	-0.8%	-16.0	.
COc1ccc(-c2noc(CSc3nc4ccccc4c(=O)n3-c3ccccc3)n2)cc1	-1.3%	-2.5%	?	?	37.3	-2.8%
COc1cc(N=Nc2ccc(C)cc2S(N)(=O)=O)c(C)cc1N	?	-22.0%	?	-3.0%	13.1	.
Cc1cc(C)cc(OCC(=O)Nc2ccc3c(c2)C(=O)c2ccccc2C3=O)c1	6.6%	19.3%	-1.6%	-2.5%	-13.8	?
COc1ccc(CNS(=O)(=O)c2ccc(F)c(C(=O)Nc3c(C)cc(C)cc3C)c2)cc1	.	.	-27.9%	-15.8%	.	.
O=S(=O)(NC1Cc2ccccc2C1)c1ccccc1	-0.9%	-0.4%	12.0%	-24.3%	-20.4	6.6%
CCc1ccc(O)c(C(=O)c2cnc3cc(-c4ccc(C)cc4)nn3c2)c1	.	.	-5.3%	?	.	.
CCOc1cc(/C=C(\C#N)C(=O)Nc2cccc(C(=O)O)c2)ccc1OCc1ccc(Br)cc1	-5.3%	-4.7%	29.1µM*	?	-2.6	4.9%
Cc1cccc(NC(=S)NCCc2ccccc2)n1	-10.3%	-11.3%	16.4µM*	?	16.0	?
COc1cc(Cl)nn(-c2ccccc2)c1=O	8.6%	3.4%	-10.8%	?	0.0	9.1%
CCNS(=O)(=O)c1ccc(NC(=S)NCc2ccco2)cc1	6.8%	6.8%	?	?	0.0	5.1%
C=C(C)COc1ccc2c(c1)CCC1C2CCC2(C)C(=O)C(=NO)CC12 (configuration not stated)	0.1%	?	?	16.4µM*	-99.3*	.
CCN(C(=O)CN(C)S(=O)(=O)c1ccc2c(c1)c(=O)n(C)c(=O)n2C)c1ccc(OC)cc1	.	.	23.1µM*	-16.8%	.	.
COc1ccc2[nH]c(=O)c(-c3nnn(-c4ccccc4)n3)cc2c1	8.6%	9.7%	?	?	?	?
